# PLK1 PBD inh – qHTS for Inhibitors of PLK1-PDB (polo-like kinase 1 - polo-box domain): Primary Screen | Serine/threonine-protein kinase PLK1 (Homo sapiens), P53350 | Plk1 PBD binding of FITC phosphopeptide, fluorescence polarization | Potency, µM, for inactives: max response, negative = inhibition, hits mostly inhibitors | 360,000 tested, 2.8% active; further: series mostly up to about 57 µM; on the % scale 0 is the no-effect control and ±100 the full control effect; nearly all actives have a fitted effect of over 65% in size
# JMJD2A Tudor inh – qHTS Assay for Inhibitors of JMJD2A-Tudor Domain; Lysine-specific demethylase 4A (Homo sapiens), O75164; AlphaScreen JMJD2A-Tudor / H3K4me3 peptide binding; Potency, µM (series often up to 114 µM), for inactives: at the top dose activity change, negative = inhibition, most hits filed as inhibitors; 390,000 tested, 4.4% active; AID 504339, 2011; further: on the % scale 0 is the no-effect control and ±100 the full control effect; nearly all actives have a fitted effect of over 50% in size
# L3MBTL1 block – qHTS Assay for the Inhibitors of L3MBTL1 | AlphaScreen L3MBTL1–H3K9me1 peptide binding | Potency, µM (titrated, usually from 57.1 µM), for inactives: at the highest dose activity, negative = inhibition, hits mostly inhibitors | Lethal(3)malignant brain tumor-like protein 1 (Homo sapiens), Q9Y468 | 230,000 tested, 0.66% active; further: on the % scale 0 is the no-effect control and ±100 the full control effect; nearly all actives have a fitted effect of over 60% in size
#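 L3MBTL1 (50 nM) pre-complexed 30 min with biotinylated H3(1-15)K9me1 peptide (75 nM), then compounds added for 30 min at room temperature; AlphaScreen streptavidin donor/nickel chelate acceptor beads (10 ug/mL final) read after 30 min dark incubation.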
# BAZ2B inh – qHTS Assay for Inhibitors of BAZ2B; AlphaScreen BAZ2B-H3K14Ac peptide displacement; Potency, µM (top dose mostly 114 µM), inactives show at the highest dose activity change, negative = inhibition, actives largely listed as inhibitors; 360,000 tested, 4.4% active; AID 504333, 2011; further: on the % scale 0 is the no-effect control and ±100 the full control effect; nearly all actives have a fitted effect of over 60% in size
#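 BAZ2B 50 nM plus b-H3(5-23)K14Ac 50 nM, PBS pH 7.4/0.01% Tween-20, 30 min RT; compound added (max 110 uM), 30 min RT; streptavidin donor/Ni-chelate acceptor beads 10 ug/mL final, 20 min dark; AlphaScreen read.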
# HP1b chromo inh – HTS for Inhibitors of HP1-beta Chromodomain Interactions with Methylated Histone Tails; 390,000 tested, 0.56% active; AID 540317, 2011; Chromobox protein homolog 1 (Homo sapiens), P83916; Potency, µM (highest dose often 114 µM), for the others: at the highest dose activity change, negative = inhibition, usual class: inhibitors; AlphaScreen HP1-beta / biotin-H3K9me3 peptide binding; further: nearly all actives have a fitted effect of over 70% in size
#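 HP1-beta protein (50 nM final) preincubated 30 min at room temperature with biotinylated H3(1-18)K9me3 peptide (50 nM) in PBS pH 7.4, 0.01% Tween-20, then compound added for 30 min. AlphaScreen streptavidin donor/nickel chelate acceptor beads (10 ug/mL final), 30 min dark, luminescence read.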
# VDR inhibitor – Inhibitors of the vitamin D receptor (VDR): qHTS; VDR-SRC2-3 peptide fluorescence polarization, 2 h; 400,000 tested, 0.93% active; Vitamin D3 receptor (Homo sapiens), P11473; Potency, µM, inactives show max response, negative = inhibition, most hits filed as inhibitors; further: on the % scale 0 is the no-effect control and ±100 the full control effect
#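 VDR–SRC2-3 interaction, FP format. Cmpds 23 nl via pintool, brief spin, 2 h ambient incubation.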
# * = called active by the depositor; ? = inconclusive; · = not tested or not shown; [ ] = another dose, or the depositor's remark. An excerpt weighted towards active compounds, which were near 6.9% of everything screened. The call rests on the fitted dose curve; in most records, active means well fitted curve in the direction sought with a large enough effect; inconclusive means small, poorly fitted or top-dose-only effect, or another doubt; inactive means no such curve, though single readings can be large; an effect the other way counts as inactive or inconclusive. Potency means the concentration at half of the fitted maximal effect.
SMILES,PLK1 PBD inh,JMJD2A Tudor inh,L3MBTL1 block,BAZ2B inh,HP1b chromo inh,VDR inhibitor
COC(=O)C1=C(C)N(Cc2ccccc2)C(=NCc2ccco2)N[C@H]1c1ccc(Br)cc1,·,·,·,79.4µM*,·,·
COc1ccc(C(C)=NNc2ccc([N+](=O)[O-])cc2S(=O)(=O)Nc2ccccc2C(=O)O)c(OC)c1,21.2µM*,?,-7.2%,·,-17.4%,?
Cc1cc(C)nc(SCC(=O)N/N=C/c2cc(C)n(-c3ccccc3C)c2C)n1,-11.1%,?,-13.1%,44.7µM*,?,-7.9%
COC(=O)C1=C(C(=O)OC)SC(=C2C(=S)C(C)(C)N(C(=O)CC(C)C)c3ccccc32)S1,-14.5%,11.2µM*,·,3.98µM*,-76.5%,?
O=C1/C(=C/c2ccc([N+](=O)[O-])cc2)CCc2ccccc21,·,·,·,31.6µM*,·,·
CCNc1nc(NCC)nc(-n2cc(C(=O)c3cc(Cl)ccc3O)cn2)n1,·,?,·,·,28.2%,3.3%
COc1cccc(C2NC(=O)c3sc(=S)n(-c4ccccc4)c3N2)c1 (stereo not drawn),-29.7%,-26.0%,·,-31.1%,27.9%,?
CC(=O)CCN1CCOCC1,-3.0%,-6.9%,·,-3.4%,13.2%,11.9%
CCc1ccc(C(O)c2ncc(-c3ccc(C)cc3)[nH]2)cc1 (stereo not drawn),-23.2%,·,·,·,·,·
Cc1ccc(Nc2nc(-c3ccc(O)c(O)c3)cs2)nc1,-11.8%,31.6µM*,-6.6%,39.8µM*,?,1.3%
CN1C(=O)/C(=C/c2ccc(-c3ccccc3[N+](=O)[O-])o2)SC1=Nc1ccc(Cl)c(C(=O)O)c1,26.7µM*,?,-27.4%,44.7µM*,-39.3%,?
Cc1ccccc1NC(=O)CN1C(=O)S/C(=C\c2ccc(-c3cc(C(=O)O)ccc3C)o2)C1=O,-19.9%,22.4µM*,?,14.1µM*,39.8µM*,12.4%
COc1ccc(-c2noc(CN(C(=O)Cc3ccc(C)cc3)C(C)C)n2)cc1,·,-4.0%,·,13.7%,45.4%,-6.8%
CCC(=O)N1CCc2cc(S(=O)(=O)NC(CC(C)C)C(=O)Nc3ccc(CC)cc3)ccc21 (stereo not drawn),·,-1.0%,·,·,41.3%,-9.6%
CC1(C)CC(=O)c2cc(N=C/C(C(=O)c3ccccc3)=C(\O)c3ccccc3)c(=O)oc2C1,23.8µM*,?,19.3%,-28.2%,36.3%,-20.8%
CCOC(=O)C1=C(N)Oc2cc(O)ccc2C1c1ccccc1 (stereo not drawn),-1.1%,-32.8%,-2.1%[2.29 µM],11.2%,-0.3%,-20.0%
O=C(CSc1ncn[nH]1)c1ccco1,29.9µM*,-4.6%[11.4 µM],-9.6%,0.0%,?,-4.5%
COc1cc(/C=C(/C#N)C(=O)Nc2ccccc2)ccc1OCc1ccc(C(=O)O)cc1,?,56.2µM*,·,56.2µM*,-9.6%,-2.8%
Cc1cc2nc(CCl)cc(=O)n2[nH]1,3.8%,-12.7%,·,?,22.6%,22.6%
Cc1c(Cl)cccc1N1CC(C)(C)C1=O,26.7µM*,-35.7%,15.4%,-0.4%,-6.5%,-14.4%
O=C1NC[C@H](CCCCN2CCN(Cc3ccccc3)C(=O)C2=O)N(CC2CCCCC2)C1=O,-7.2%,·,·,·,·,·
COc1cc(/C=N/NC(=O)c2nonc2C)ccc1O,6.1%,-5.6%,5.4%,-22.8%,15.7%,1.2%
CCN(CC)C(=O)C1=C(C)N(Cc2ccc(OC)cc2)C(=O)C(CC(=O)NC(c2ccccc2)c2ccccc2)C1 (stereo not drawn),-1.2%,·,·,·,·,·
CCCCCCCCCCCCCCCC(=O)OCC(NC(=O)C(Cl)Cl)C(O)c1ccc([N+](=O)[O-])cc1 (stereo not drawn),·,·,·,·,·,18.2%
c1ccc(-c2nc3ccccn3c2NCc2ccc3c(c2)OCO3)cc1,-5.1%,?,-7.4%,?,-17.5%,-6.3%
SMILES,PLK1 PBD inh,JMJD2A Tudor inh,L3MBTL1 block,BAZ2B inh,HP1b chromo inh,VDR inhibitor
Cc1ccc(S(=O)(=O)SCCCSS(=O)(=O)c2ccc(C)cc2)cc1,2.38µM*,2.82µM*,·,·,7.08µM*,50.1µM*
COc1ccccc1N(C)S(=O)(=O)c1ccc(C(=O)OCC(=O)NCc2ccco2)cc1,-8.4%,?,-8.9%,?,-3.0%,-4.2%
Fc1ccc(-c2cc3ncc4c(n3n2)-c2cc(Cl)ccc2OC4)cc1,·,6.0%,·,4.5%,60.9%,1.7%
Cn1c(SCC(=O)c2ccc(O)c(O)c2)nnc1-c1ccccc1,-1.7%,-13.9%,·,?,16.0%,-20.1%
Cc1cc(=O)n(CNC(=O)c2ccccc2)c(=S)[nH]1,-2.3%,56.2µM*,·,2.3%,9.6%,-5.5%
CC(C)(C)C(=O)Nc1ccc(C(=O)Nc2cccc(Oc3ccc(C(=O)O)c(C(=O)O)c3)c2)cc1,-4.2%,-33.2%,-6.4%,-32.6%,-1.8%,-4.1%
CC1Cc2ccccc2N1Cc1cccc([N+](=O)[O-])c1 (stereo not drawn),-2.2%,35.5µM*,·,12.6µM*,31.6µM*,12.8%
Cn1c(=O)[nH]c(=O)c2c1nc(N)n2Cc1ccccc1,-5.1%,-11.9%,·,1.5%,2.3%,-7.9%
O=c1cc(-c2ccccc2)oc2cc(O)c(O)c(O)c12,-25.5%,?,15.8µM*,·,-10.4%,-14.0%
S=c1[nH]nc(CSc2nc3ccccc3s2)o1,?,44.7µM*,2.1%,?,2.7%,-7.0%
COC(=O)c1ccc(NC(=O)C2CCN(C(=O)c3cc(OC)c(OC)c(OC)c3)CC2)cc1,2.7%,44.7µM*,·,-30.9%,12.0%,4.2%
Clc1ccc(-c2nnc(-c3ccco3)nc2N2CCCCC2)cc1,?,44.7µM*,-22.1%,50.1µM*,-18.2%,-5.4%
CCc1nn(C)c(N)c1C,3.3%,-7.2%,-9.3%,-14.2%,22.1%,20.2%
COC(=O)c1ccccc1NC(=S)N1CCN(c2ccc(OC)cc2)CC1,-14.9%,56.2µM*,·,·,38.0%,-13.0%
CCOc1cc(/C=C2/C(=O)N(c3ccccc3)N=C2C)ccc1OC(=O)c1ccco1,1.5µM*,56.2µM*,-28.5%,44.7µM*,-20.9%,?
CCCOc1ccc(-c2nc(C#N)c(N3CCN(CC)CC3)o2)cc1,1.3%,?,-18.0%,39.8µM*,50.1µM*,1.3%
COc1ccc(NC(=O)Cc2ccc(C)cc2)cc1S(=O)(=O)N1CCCCC1,0.5%,-12.6%,-1.0%,9.7%,31.4%,17.6%
Cc1cc2c(s1)c1cnn(Cc3c(C)cc(F)cc3C)c(=O)c1n2C,·,-15.8%,·,·,·,·
COc1ccc(CN2CCN(Cc3c[nH]c4ccccc34)CC2)cc1OC,-14.4%,·,·,·,·,·
